This passage reports outcome and AC50 results from PubChem BioAssay (EPA / NIEHS).

Several values for one entry are separate records, joined by “and”; a condition that tells them apart may be missing. Equal entries are not always repeated. The source holds several records for some structures; these can differ, active in one and inactive in another. Activity calls are given as the source filed them. Rule for the calls: active = hit-call score of the fitted dose curve at least 0.9, where 1 is the maximum; inactive = score below 0.9.

Read-out in assay [1]: KRT18 (gene 3875)
Description: BSK_BF4T_Keratin818: BioMAP Diversity Plus: BF4T Assay for Keratin 818 Biomarker Activity (AID 2284266). The conditions noted are these: primary human bronchial epithelial cells with fibroblasts. The method, boiled down:
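Keratin 8/18 levels quantified by ELISA after 24 h chemical treatment of bronchial epithelial cell/dermal fibroblast co-cultures, fitted in positive direction relative to DMSO. Parallel SRB staining tracks overt cytotoxicity.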

Assay [2] can be described thus: BSK_MyoF_SRB: Viability Assessment in the BioMAP Diversity Plus: MyoF Assay (AID 2284267).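 Note: total protein by SRB absorbance in parallel cultures as cytotoxicity measure; cells assessed 24 h after compound addition.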 The conditions noted are these: primary human lung fibroblasts. A digest of the protocol:
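Confluent human lung fibroblasts were exposed to test chemicals for 24 h. Parallel wells were then fixed in 10% TCA, stained with 0.1% sulforhodamine B and measured at 560 nm. DMSO served as baseline for curve fitting.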

Read-out in assay [3]: Matrix Metallopeptidase 1 (MMP1), MMP1 (gene 4312)
Description: BSK_MyoF_MMP1: BioMAP Diversity Plus: MyoF Assay for Matrix Metallopeptidase 1 (MMP1) Biomarker Activity (AID 2284268). The settings on record: primary human lung fibroblasts. The method, boiled down: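 Cells: human lung fibroblasts. Exposure: 24 h chemical dosing. Detection: ELISA for MMP1. Analysis: upward fitting against DMSO negative control.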

Read-out in assay [4]: TIMP metallopeptidase inhibitor 1 (TIMP1), TIMP1 (gene 7076)
Put plainly: BSK_MyoF_TIMP1: BioMAP Diversity Plus: MyoF Assay for TIMP metallopeptidase inhibitor 1 (TIMP1) Biomarker Activity (AID 2284269). The conditions noted are these: primary human lung fibroblasts. A digest of the protocol: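 TIMP-1 levels were determined by ELISA in human lung fibroblasts treated for 24 h. DMSO served as negative control and baseline for upward curve fitting.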

Read-out in assay [5]: Matrix Metallopeptidase 1 (MMP1), MMP1 (gene 4312)
Put plainly: BSK_BF4T_MMP1: BioMAP Diversity Plus: BF4T Assay for Matrix Metallopeptidase 1 (MMP1) Biomarker Activity (AID 2284270). The conditions noted are these: primary human bronchial epithelial cells with fibroblasts. The method, boiled down: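 MMP-1 quantified by ELISA in primary human bronchial epithelial/dermal fibroblast co-cultures, 24 hours post-dosing, with DMSO as baseline; parallel sulforhodamine B staining (560 nm) tracks overt cytotoxicity.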

Read-out in assay [6]: Matrix Metallopeptidase 3 (MMP3), MMP3 (gene 4314)
Put plainly: BSK_BF4T_MMP3: BioMAP Diversity Plus: BF4T Assay for Matrix Metallopeptidase 3 (MMP3) Biomarker Activity (AID 2284271). The conditions noted are these: primary human bronchial epithelial cells with fibroblasts. The method, boiled down:
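MMP-3 level read by ELISA after 24 h chemical exposure of bronchial epithelial cell/dermal fibroblast co-cultures, fitted upward relative to DMSO. Parallel cultures stained with 0.1% SRB after TCA fixation gauge overt cytotoxicity.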

Read-out in assay [7]: Tissue plasminogen activator (tPA), PLAT (gene 5327)
Put plainly: BSK_BF4T_tPA: BioMAP Diversity Plus: BF4T Assay for Tissue plasminogen activator (tPA) Biomarker Activity (AID 2284272). The conditions noted are these: primary human bronchial epithelial cells with fibroblasts. A digest of the protocol: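 tPA level quantified by ELISA at 24 h post-treatment in bronchial epithelial/dermal fibroblast co-cultures, gain of signal scored against DMSO baseline. Parallel cultures stained with 0.1% SRB (560 nm) to flag overt cytotoxicity.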

A short description of assay [8]: BSK_BF4T_SRB: Viability Assessment in the BioMAP Diversity Plus: BF4T Assay (AID 2284274). The conditions noted are these: primary human bronchial epithelial cells with fibroblasts. A digest of the protocol: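 Cytotoxicity measured as total protein: cells fixed with 10% TCA, stained with 0.1% SRB, read at 560 nm. Bronchial epithelial/dermal fibroblast co-culture, 24 h after dosing, with positive-direction fitting relative to DMSO.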

Read-out in assay [9]: urokinase Plasminogen Activator (uPA), PLAU (gene 5328)
Put plainly: BSK_BF4T_uPA: BioMAP Diversity Plus: BF4T Assay for urokinase Plasminogen Activator (uPA) Biomarker Activity (AID 2284275). The conditions noted are these: primary human bronchial epithelial cells with fibroblasts. A digest of the protocol: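 uPA levels measured by ELISA at 24 hours in BF4T cultures (bronchial epithelial cells plus dermal fibroblasts) and compared with DMSO; cytotoxicity tracked in parallel cultures by sulforhodamine B staining.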

Read-out in assay [10]: Interleukin-8 (IL8), CXCL8 (gene 3576)
Put plainly: BSK_IMphg_IL8: BioMAP Diversity Plus: IMphg Assay for Interleukin-8 (IL8) Biomarker Activity (AID 2284277). The settings on record: primary human endothelial cells with macrophages. A digest of the protocol:
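IL-8 levels were measured by ELISA 24 h after dosing in primary human venular endothelial cell–macrophage cultures, referenced to DMSO; parallel SRB staining monitored overt cytotoxicity.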

Read-out in assay [11]: Interferon-inducible T-cell alpha chemoattractant (ITAC), CXCL11 (gene 6373)
Put plainly: BSK_BE3C_ITAC: BioMAP Diversity Plus: BE3C Assay for Interferon-inducible T-cell alpha chemoattractant (ITAC) Biomarker Activity (AID 2284279). The settings on record: primary human bronchial epithelial cells. A digest of the protocol:
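The assay measures I-TAC levels by ELISA in human primary bronchial epithelial cell cultures 24 hours after chemical treatment. Values reflect signal increase over the DMSO baseline.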

Read-out in assay [12]: Interleukin-8 (IL8), CXCL8 (gene 3576)
Description: BSK_BE3C_IL8: BioMAP Diversity Plus: BE3C Assay for Interleukin-8 (IL8) Biomarker Activity (AID 2284280). The conditions noted are these: primary human bronchial epithelial cells. The method, boiled down: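 Dose human bronchial epithelial cells with chemical; incubate 24 h; quantify IL-8 by ELISA; fit response upward versus DMSO controls.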

Read-out in assay [13]: Epidermal growth factor receptor (EGFR), EGFR (gene 1956)
Description: BSK_BE3C_EGFR: BioMAP Diversity Plus: BE3C Assay for Epidermal growth factor receptor (EGFR) Biomarker Activity (AID 2284281). The settings on record: primary human bronchial epithelial cells. The method, boiled down: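 ELISA read-out of EGFR levels on human bronchial epithelial primary cells collected 24 h post-dosing. DMSO served as negative control and baseline for gain-of-signal fitting.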

Read-out in assay [14]: KRT18 (gene 3875)
Put plainly: BSK_BE3C_Keratin818: BioMAP Diversity Plus: BE3C Assay for Keratin 818 Biomarker Activity (AID 2284282). The conditions noted are these: primary human bronchial epithelial cells. A digest of the protocol: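 Keratin 8/18 levels, detected by ELISA, served as the endpoint after 24 h chemical exposure of primary human bronchial epithelial cells. Gain of signal relative to DMSO negative control defined activity.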

Read-out in assay [15]: Matrix Metallopeptidase 9 (MMP9), MMP9 (gene 4318)
Description: BSK_BE3C_MMP9: BioMAP Diversity Plus: BE3C Assay for Matrix Metallopeptidase 9 (MMP9) Biomarker Activity (AID 2284283). The conditions noted are these: primary human bronchial epithelial cells. A digest of the protocol: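 ELISA read-out of MMP-9 after 24 h compound exposure of human lung bronchial epithelial primary cells (BE3C). Fit in gain direction vs DMSO negative control; total protein by SRB in parallel cultures flagged overt cytotoxicity.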

Read-out in assay [16]: Plasminogen activator inhibitor-1 (PAI1), SERPINE1 (gene 5054)
Put plainly: BSK_CASM3C_PAI1: BioMAP Diversity Plus: CASM3C Assay for Plasminogen activator inhibitor-1 (PAI1) Biomarker Activity (AID 2284284).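 Note: PAI-1 protein level measured by ELISA 24 h after dosing.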 The settings on record: primary human coronary artery smooth muscle cells.

Read-out in assay [17]: Vascular cell adhesion molecule 1 (VCAM1), VCAM1 (gene 7412)
Put plainly: BSK_IMphg_VCAM1: BioMAP Diversity Plus: IMphg Assay for Vascular cell adhesion molecule 1 (VCAM1) Biomarker Activity (AID 2284286). The settings on record: primary human endothelial cells with macrophages. A digest of the protocol:
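ELISA read-out of VCAM-1 on venular endothelial cell/macrophage co-cultures at 24 h post-treatment, with DMSO as baseline and positive-direction fitting. Parallel sulforhodamine B total-protein staining (560 nm) served as the overt cytotoxicity measure.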

Read-out in the next assay: CD40, CD40 (gene 958)
Description: BSK_IMphg_CD40: BioMAP Diversity Plus: IMphg Assay for CD40 Biomarker Activity (AID 2284288). The conditions noted are these: primary human endothelial cells with macrophages. A digest of the protocol:
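ELISA read-out of cell-surface CD40 at 24 h in human venular endothelial cell/macrophage co-cultures. Activity fitted in the positive direction against DMSO; parallel SRB staining (560 nm) gauges overt cytotoxicity.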

Read-out in assay [18]: TIMP metallopeptidase inhibitor 2 (TIMP2), TIMP2 (gene 7077)
Put plainly: BSK_hDFCGF_TIMP2: BioMAP Diversity Plus: hDFCGF Assay for TIMP metallopeptidase inhibitor 2 (TIMP2) Biomarker Activity (AID 2284289). The settings on record: primary human foreskin fibroblasts. The method, boiled down: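 Primary human foreskin fibroblasts in the hDFCGF system, dosed for 24 h; TIMP-2 level measured by ELISA, fitted in the positive direction against DMSO; cytotoxicity checked in parallel by sulforhodamine B total protein staining.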

Read-out in assay [19]: Interleukin-1 alpha (IL1a), IL1A (gene 3552)
Description: BSK_IMphg_IL1a: BioMAP Diversity Plus: IMphg Assay for Interleukin-1 alpha (IL1a) Biomarker Activity (AID 2284290). The settings on record: primary human endothelial cells with macrophages. The method, boiled down:
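IL-1α is quantified by ELISA at 24 h in the endothelial/macrophage IMphg co-culture, with gain of signal fitted relative to DMSO. Parallel SRB total-protein staining flags overt toxicity.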

Turning to `C[Si](C)(C)C(F)(F)C(F)(F)C(F)(F)F`, the result (in the assay with KRT18 (gene 3875) [1]; in [2]; in assay [3]; in assay [4]; in assay [5]; in [6]) was inactive. The outcome in assay [7], in assay [8], in [9], in assay [10], in assay [11] and in assay [12] was inactive. Besides, the outcome was “inactive” in assay [13]; “inactive” with KRT18 (gene 3875) [14]; “inactive” in assay [15]; “inactive” in assay [16]; “inactive” in assay [17]; “inactive” with CD40, CD40 (gene 958). The result in assay [18] and in assay [19] was inactive.

Turning to `O=S(=O)(O)CCC(F)(F)C(F)(F)C(F)(F)C(F)(F)C(F)(F)C(F)(F)F`, the result (with KRT18 (gene 3875) [1]; in assay [2]; in assay [3]; in assay [4]; in [5]; in assay [6]) was inactive. For the same compound, the outcome in [7], in [8], in [9], in assay [10], in assay [11] and in [12] was inactive. The outcome in [13] is “inactive”; with KRT18 (gene 3875) [14] it was “inactive”; in [15] it was “inactive”; in assay [16], “inactive”; in assay [17] it was “inactive”; in the assay with CD40, CD40 (gene 958) it was “inactive”. In addition, the result in assay [18] and in assay [19] was inactive.

In the case of `FC(F)(F)C(F)(F)C(F)(F)C(F)(F)C(F)(F)C(F)(F)I`, the result (with KRT18 (gene 3875) [1]; in [4]; in assay [5]; in assay [6]; in [7]; in assay [8]) was inactive. Also, the outcome (in [9]; in assay [10]; in [11]; in assay [12]; in assay [13]; with KRT18 (gene 3875) [14]) was inactive. Further, the outcome is “inactive” in assay [15]; “inactive” in assay [16]; “inactive” in [17]; “inactive” with CD40, CD40 (gene 958); “inactive” in [18]; “inactive” in assay [19]. The AC50 – broadly, the midpoint of the concentration-response curve, whichever way the signal moves – is 25.6 µM (active) and 26.5 µM (active) in assay [2]; 14 µM (active) and 21.6 µM (active) in assay [3].

Consider `Cc1cccc(O)c1C`, for which the outcome in [2], in assay [3] and in [4] was inactive.

On to `NCC(F)(F)C(F)(F)C(F)(F)C(F)(F)F`, for which the outcome (in the assay with KRT18 (gene 3875) [1]; in assay [2]; in assay [3]; in assay [4]; in assay [5]; in assay [6]) was inactive. The outcome in assay [7], in [8], in assay [9], in assay [10], in [11] and in assay [12] was inactive. Further, the outcome was “inactive” in assay [13]; “inactive” in the assay with KRT18 (gene 3875) [14]; “inactive” in assay [15]; “inactive” in assay [16]; “inactive” in assay [17]; “inactive” with CD40, CD40 (gene 958). The outcome in [18] and in assay [19] was inactive. The AC50 in assay [4] was 307 nM (active).

Consider `O=C(Cl)C(F)(F)C(F)(F)C(F)(F)C(=O)Cl`, for which the result (with KRT18 (gene 3875) [1]; in assay [2]; in [3]; in assay [4]; in [5]; in assay [6]) was inactive. Also, the outcome in assay [7], in assay [8], in [9], in assay [10], in assay [11] and in [12] was inactive. For the same compound, the outcome was “inactive” in [13]; “inactive” in the assay with KRT18 (gene 3875) [14]; “inactive” in assay [15]; “inactive” in assay [16]; “inactive” in assay [17]; “inactive” in the assay with CD40, CD40 (gene 958). Also, the result in assay [18] and in [19] was inactive.
